From article PMC4336329 (PLoS ONE, 2015)
About 14,000 (4.5%) of roughly 310,000 compounds showed an effect of 50% or more. The effect is printed as a negative number. What follows is part of a selection rich in strong results, with near analogues and random picks from the rest.

Biological target: human ether-à-go-go-related gene (hERG) potassium channel (human, UniProt Q12809)
Assay: primary screen, population patch clamp on CHO cells stably expressing hERG; higher = less effect of the substance
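Note: peak tail current of the secondary pulse compared with the same well before compound.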

human ether-à-go-go-related gene (hERG) potassium channel, sequence (Q12809 whole entry, looked up): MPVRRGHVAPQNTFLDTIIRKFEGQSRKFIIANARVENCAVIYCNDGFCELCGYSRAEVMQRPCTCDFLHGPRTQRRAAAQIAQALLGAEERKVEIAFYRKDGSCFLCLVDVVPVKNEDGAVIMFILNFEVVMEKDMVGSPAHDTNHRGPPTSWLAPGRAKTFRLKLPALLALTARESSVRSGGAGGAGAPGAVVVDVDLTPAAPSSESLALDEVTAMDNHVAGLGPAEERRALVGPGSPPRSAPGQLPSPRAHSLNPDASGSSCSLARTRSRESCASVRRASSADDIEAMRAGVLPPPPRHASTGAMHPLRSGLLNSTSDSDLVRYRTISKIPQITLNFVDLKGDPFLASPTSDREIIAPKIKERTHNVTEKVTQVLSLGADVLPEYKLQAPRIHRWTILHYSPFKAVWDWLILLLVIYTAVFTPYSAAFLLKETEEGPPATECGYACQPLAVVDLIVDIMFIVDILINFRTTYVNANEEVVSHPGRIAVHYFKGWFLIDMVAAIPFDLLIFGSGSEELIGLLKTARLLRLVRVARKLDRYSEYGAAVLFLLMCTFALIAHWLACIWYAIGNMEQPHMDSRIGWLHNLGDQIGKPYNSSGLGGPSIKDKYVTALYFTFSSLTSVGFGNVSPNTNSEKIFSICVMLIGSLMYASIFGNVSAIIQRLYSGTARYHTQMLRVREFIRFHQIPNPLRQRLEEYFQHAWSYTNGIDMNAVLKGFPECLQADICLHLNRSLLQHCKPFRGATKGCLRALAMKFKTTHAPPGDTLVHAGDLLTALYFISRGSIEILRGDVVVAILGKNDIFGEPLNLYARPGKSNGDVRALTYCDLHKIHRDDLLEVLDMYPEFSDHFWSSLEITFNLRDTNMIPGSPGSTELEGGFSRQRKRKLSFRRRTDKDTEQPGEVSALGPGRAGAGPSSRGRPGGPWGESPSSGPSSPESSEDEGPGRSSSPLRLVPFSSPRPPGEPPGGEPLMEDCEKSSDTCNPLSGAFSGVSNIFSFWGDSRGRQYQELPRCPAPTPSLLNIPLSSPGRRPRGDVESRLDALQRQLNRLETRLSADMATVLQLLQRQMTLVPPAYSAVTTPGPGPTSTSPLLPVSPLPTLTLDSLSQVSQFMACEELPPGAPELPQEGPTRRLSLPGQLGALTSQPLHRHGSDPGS

Compound	hERG current change (%, negative = inhibition) at 10uM [%]
O=C(c1ccc(CSCc2ccccc2F)o1)N1CCN(c2ccc(N3CCOCC3)nn2)CC1	-66.7
O=C(CCc1ccc(S(=O)(=O)NCc2ccccc2)cc1)N1CCN(Cc2ccc3c(c2)OCO3)CC1	-41.2
CC1(C)CC(NC(=O)c2cc(Cl)ccc2Cl)CC(C)(C)N1	-1.21
CC(C)Cc1nc2oc3c(NCC(C)O)ncnc3c2c2c1CCCC2 (centres unmarked)	-7.54
Cc1ccc(CO/N=C/C2=C(Cl)c3ccccc3CC2)cc1	16.8
COc1ccc(S(=O)(=O)N2CCCC(C(=O)NCc3ccc(F)cc3)C2)cc1 (centres unmarked)	6.39
CCN1CCN(c2cc(C)c3cc(NC(=S)N4CCOCC4)ccc3n2)CC1	-23.4
CCCN(CCC)CC(C)(C)NS(=O)(=O)c1ccc(Cl)cc1	-17.1
Cc1ccc(C(=O)OCC(=O)Nc2ccc(C(N)=O)cc2)s1	10.1
O=C1CC(c2ccco2)CC(O)=C1C=NCCN1CCNCC1 (centres unmarked)	2.1
O=C(NCCCN1CCCC1=O)c1cccc(S(=O)(=O)Nc2ccc(F)cc2)c1	-24.5
COC(=O)N1CCN(c2ccc(OC)cc2)CC1	4.33
Cc1cc(F)ccc1S(=O)(=O)N1CCCOC1CNC(=O)C(=O)NCc1ccc2c(c1)OCO2 (centres unmarked)	-26.9
CCOC(=O)c1cc(C)n(-c2ccc(OC)c(OC)c2)c1C	-16.5
O=C(NCc1cccnc1)c1ccc(Cl)c(S(=O)(=O)N2CCCCCC2)c1	-36.2
Clc1cccc(Oc2cnc3ccccc3n2)c1	-25.8
CCn1c(SCC(=O)Nc2ccccc2)nc2nc3c(cc2c1=O)COC(C)(C)C3	-61.8
COc1cccc2c1OCC(C(=O)OCc1cccnc1)=C2	-17.4
CN=C1S/C(=C\c2ccc(Cl)cc2)C(=O)N1C	27

Compound	hERG current change (%, negative = inhibition) at 10uM [%]
CC1=C(C(=O)OCC2CCCO2)C(c2ccc(Cl)c(Cl)c2)NC(=O)N1 (centres unmarked)	11.4
CCOC(=O)C1CCCN(C(=O)/C=C/c2ccc(Cl)cc2)C1 (centres unmarked)	-59.9
COc1ccccc1C(=O)NCCC(=O)N(C)CC(=O)Nc1ccc(Cl)cc1	-31.9
COC(=O)[C@]1(CC(C)C)N[C@H](c2ccc(-c3ccc(F)cc3)cc2)[C@@H]2C(=O)N(C)C(=O)[C@@H]21.O=C(O)C(F)(F)F	-15.7
CCC(C)(C)n1nnnc1C(c1cc2ccc(OC)cc2[nH]c1=O)N1CCN(C2CCCCC2)CC1 (centres unmarked)	-59.6
COc1ccc(N2CCN(C(=O)CCN3C(=O)C4C5C=CC(C5)C4C3=O)CC2)cc1 (centres unmarked)	-0.214
O=C(NCc1ccccc1F)C1CCCN(C(=O)Nc2ccccc2)C1 (centres unmarked)	3.18
N#Cc1cc2ccccc2nc1SCC(=O)Nc1ccc(S(=O)(=O)N2CCCC2)cc1	6.03
Nc1cc([N+](=O)[O-])ccc1O	6.95
CN1CCN(C2CCCCC2NS(=O)(=O)c2ccccc2)CC1 (centres unmarked)	9.24
COCCNC(=S)NC1CC2CCC(C1)N2Cc1ccccc1 (centres unmarked)	2.78
O=C(OCc1ccccc1Cl)c1cc([N+](=O)[O-])ccc1N1CCOCC1	-23.1
COCCN(CCOC)c1nc(-c2ccc(Cl)cc2)nc2ccccc12	-5.82
CC(C)OC(=O)CSc1nnc2c(n1)[nH]c1ccc(F)cc12	8.22
COc1ccc(N2CCN(c3ccc(C(=O)O)cc3[N+](=O)[O-])CC2)cc1	11
O=C(O)c1cccc([N+](=O)[O-])c1C(=O)Nc1cccc2ccccc12	21.9
COc1ccc(Cc2nnc(SCC(=O)Nc3ccc(N4CCOCC4)cc3)n2C)cc1	8.93
CNC(=O)NC(=O)COC(=O)c1cccc(S(=O)(=O)N2CC3(C)CC2CC(C)(C)C3)c1 (centres unmarked)	-14.4
CCC(=NCc1ccccc1)c1c(C(F)(F)F)[nH]n(-c2nc3ccccc3s2)c1=O	12.6

Compound	hERG current change (%, negative = inhibition) at 10uM [%]
Cn1c(CN2CCN(C(=O)c3ccc(F)cc3)CC2)nc2cc([N+](=O)[O-])ccc21	-67.5
CC#CCN(Cc1ccco1)C(=O)c1ccc(OC2CCN(Cc3ccccn3)CC2)cc1	-60.3
CCOC(=O)C1CCCCN1C(=O)CCc1c(C)nc2ncnn2c1C (centres unmarked)	1.42
COc1ccc2[nH]c(=O)c(CN(CCN3CCCC3)C(=O)Nc3ccccc3Cl)cc2c1	-47.6
COc1ccc(OC)c(CN2CCC(N3CCC(C(=O)NC4CC4)CC3)CC2)c1	-11.1
COc1cc(/C=N\Nc2nc3ccccc3[nH]2)cc(OC)c1OC	-19.8
CCCOc1cc(C)c(S(=O)(=O)NC2CC(C)(C)NC(C)(C)C2)cc1C	-15
N#Cc1cc2[nH]c3ccccc3c2[n+](-c2ccc([N+](=O)[O-])cc2)c1N.[Cl-]	-65.1
COc1ccc(Cl)cc1NC(=O)Nc1cc(C)on1	0.43
COc1ccc(NC(C)=[N+](C)CCNS(=O)(=O)c2ccc(Cl)cc2)cc1Cl.[I-]	-69.5
OC(COCc1cccs1)CN1CCN(c2ccccn2)CC1 (centres unmarked)	-52.5
COc1ccc(NC(=O)c2cccnc2Sc2ccccc2)c(OC)c1	7.52
Cc1cccc(NC(=S)N/N=C2\CC(C)(C)Oc3ccc(O)cc32)c1	8.34
CCCNc1c(NS(=O)(=O)c2ccc(C)cc2C)c(=O)oc2ccccc12	-52.2
Cc1ccc(OCCNC(=O)c2ccccc2O)cc1	8.04
Cc1nn(C(C)C(=O)NCCCN2CCCCC2C)c(=O)c2c1sc1ccccc12 (centres unmarked)	-5.22
CC(OC(=O)c1ccc(-n2cnnn2)cc1)C(=O)Nc1ccccc1F (centres unmarked)	-23.2
CCCCOCCCNC(=O)Cc1cccs1	1.1
